# Source: PubChem BioAssay
# This is a sample that favours compounds with a hit; in the whole collection about 6.6% have one here.
# NR3A LBD binder: modulators (binders) of human NR3A ligand-binding domain. NR3A LBD differential scanning fluorimetry, Tm shift; 0% = protein alone, 100% = glycine-bound protein. Tm shift relative to glycine control, % at 25 µM. hit rate 2.5% among 340,000. AID 1259313;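 active = melting temperature shift of at least 10% of the positive control shift, at one fixed dose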
# CSC inhib: blocks cancer stem cells; cancer stem cell-like cells viability, luminescence; inhibition, % at 7.5 µM; hit rate 1.1% among 300,000; AID 2717; in the data active = inhibition above about 75%; tested in HMLE shEcad cells
# MPTP inh: permeability transition pore inhibition; isolated mouse mitochondria, Ca2+ swelling absorbance, 30 min; inhibition, % at 10 µM; hit rate 1.4% among 360,000; AID 602449;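 active = inhibition of 50% or more, scaled per plate between neutral and stimulator controls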;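 note: 0% = DMSO wells given calcium and 100% = 1 mM EGTA wells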
# Beta cell apopt: beta cell apoptosis inhibition. protection from apoptosis, % (concentration not given with the values). INS-1E cytokine-induced death, ATP luminescence, 48 h; percent of positive-control rescue, neutral wells zero. hit rate 0.8% among 300,000;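 active = Every replicate reaches about 75%, or at least half do and their mean reaches it too, limit read from the data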;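 note: 0% = cytokine-treated negative control wells and 100% = positive control rescue; higher means more ATP so stronger rescue from cytokine killing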
# Mdm2 MdmX PPI: inhibitors of human Mdm2/MdmX interaction. SaOS-2 split-luciferase Mdm2/MdmX complementation, luminescence. inhibition, % at 8 µM. hit rate 3% among 330,000. AID 485346;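 active = inhibition of at least 50% at 8 µM in the primary screen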
# Target sequence (O15151 whole entry, looked up): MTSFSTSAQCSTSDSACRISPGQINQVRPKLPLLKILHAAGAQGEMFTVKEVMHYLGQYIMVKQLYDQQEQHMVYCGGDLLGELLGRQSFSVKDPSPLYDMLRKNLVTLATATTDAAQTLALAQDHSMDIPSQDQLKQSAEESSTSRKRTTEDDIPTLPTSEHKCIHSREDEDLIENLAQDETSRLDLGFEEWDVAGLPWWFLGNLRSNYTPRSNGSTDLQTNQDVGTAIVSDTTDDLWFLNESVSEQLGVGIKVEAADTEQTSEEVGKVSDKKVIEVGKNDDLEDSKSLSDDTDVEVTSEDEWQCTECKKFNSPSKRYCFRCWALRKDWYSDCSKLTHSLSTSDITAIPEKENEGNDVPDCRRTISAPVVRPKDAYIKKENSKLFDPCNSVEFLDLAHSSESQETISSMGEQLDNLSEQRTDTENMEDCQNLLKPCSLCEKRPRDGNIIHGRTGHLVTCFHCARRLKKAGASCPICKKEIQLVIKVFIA
# Target sequence (Q00987 whole entry, looked up): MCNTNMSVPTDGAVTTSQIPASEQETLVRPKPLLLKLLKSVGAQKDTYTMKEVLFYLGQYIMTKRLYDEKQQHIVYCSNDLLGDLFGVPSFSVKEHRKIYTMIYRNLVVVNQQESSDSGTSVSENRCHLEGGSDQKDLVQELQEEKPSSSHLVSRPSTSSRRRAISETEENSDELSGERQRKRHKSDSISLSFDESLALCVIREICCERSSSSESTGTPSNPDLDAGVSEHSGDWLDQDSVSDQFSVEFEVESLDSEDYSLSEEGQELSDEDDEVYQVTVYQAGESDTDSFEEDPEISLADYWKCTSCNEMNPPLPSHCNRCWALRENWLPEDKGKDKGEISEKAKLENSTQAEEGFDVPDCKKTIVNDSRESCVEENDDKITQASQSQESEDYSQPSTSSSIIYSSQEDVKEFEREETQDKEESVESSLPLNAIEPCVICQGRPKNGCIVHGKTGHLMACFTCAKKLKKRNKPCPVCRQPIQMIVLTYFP
# Gli-Sufu block: Gli-Sufu pathway antagonism | Sufu-KO-LIGHT fibroblasts, Gli luciferase reporter luminescence | inhibition, % at 5 µM | hit rate 0.74% among 340,000 | AID 588413;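 active = inhibition above about 55%, limit read from the data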;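 note: 0% = DMSO-treated cells and 100% = wells with medium but no cells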
# Mdm2-MdmX conf: confirmation of human Mdm2/MdmX interaction inhibitors. hit rate 55% among 10,000. Mdm2-MdmX binding, luminescent assay. shares compounds with Mdm2 MdmX PPI. inhibition, % at 8 µM; in the data active = inhibition above about 40%
# Full FLuc ctr: full-length luciferase inhibition in Mdm2/MdmX counter-screen; shares compounds with Mdm2 MdmX PPI; SaOS-2 full-length luciferase counterscreen, luminescence; inhibition, % at 8 µM; hit rate 77% among 6,200;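 active = mean inhibition at 8 µM reaching about 37%, which flags the compound as non-specific, limit read from the data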;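 note: p53-null SaOS-2 cells with luciferase driven by a doxycycline-inducible promoter; compound on cells about two nights before reading with doxycycline added after day one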
# * = called active by the depositor; x = no result given.
SMILES,NR3A LBD binder,CSC inhib,MPTP inh,Beta cell apopt,Mdm2 MdmX PPI,Gli-Sufu block,Mdm2-MdmX conf,Full FLuc ctr
Cc1cccc(CN2C(=O)c3ccccc3Sc3ccc(C(=O)NCCN4CCOCC4)cc32)c1,-1,16,-2,0,1,-8,x,x
O=c1c(Cl)c(Cl)cnn1Cc1nnc(-c2ccccc2Br)o1,1,x,0,x,100*,1,100*,54*
CCOc1ccc(N(CC(=O)NCc2ccccc2Cl)S(=O)(=O)c2c(C)noc2C)cc1,-3,26,2,-3,19,-11,x,x
CN(CC(=O)Nc1ccccc1Br)C(=O)c1cccnc1Nc1cccc(C(F)(F)F)c1,15*,x,1,1,56*,10,-3,x
Cc1nc([N+](=O)[O-])c(Br)n1CC(=O)c1ccccc1,-3,-3,-2,-4,-3,0,x,x
CC1CCCC(C)N1CCCNC(=O)c1cc2c(s1)-c1ccccc1OC2 (centres undefined),0,22,2,-6,61*,2,26,x
O=[N+]([O-])c1ccccc1C=NNc1ccccc1,-24,x,1,x,x,-5,x,x
C[C@@]12C(=O)Nc3ccccc3C(=O)N1[C@H]1c3cc(Br)ccc3OC[C@@H]1[C@@H]2c1ccccc1,-1,-17,0,7,63*,5,53*,31
COc1ccc(NC(=O)CCNS(=O)(=O)c2cc(Br)cnc2N)c(OC)c1,-1,1,0,-5,5,5,x,x
CSc1ncnc2c1ncn2CCCN1CCN(c2ncccn2)CC1,x,x,0,x,x,x,x,x
Cc1ccc(C(=O)c2ccc(C)cc2)cc1,-1,-15,2,-4,15,0,x,x
C=CCC[C@H](Cc1ccc(F)cc1)C(=O)OC[C@@H](Cc1c[nH]c2ccccc12)NC(=O)[C@H](CC=C)CC(=O)N(CCO)Cc1ccccc1,5,92*,0,-13,94*,2,34,x
COC(=O)Nc1ccc(S(=O)(=O)N2CCCc3cccc(O)c32)cc1,-3,49,0,10,55*,4,52*,63*
N/C(=N\OC(=O)c1cccc(Cn2cc(C(F)(F)F)ccc2=O)c1)c1ccc(Cl)cc1,-6,4,3,113*,76*,0,47*,83*
COc1ccc2[nH]c(=O)c(CN(C(=O)c3cccnc3)c3cccc(C)c3)cc2c1,-1,-15,0,4,-7,9,x,x
NC(=O)CC(NC(=O)Cc1ccc(Br)cc1)c1ccc(NC2CCN(Cc3ccccc3)CC2)c([N+](=O)[O-])c1 (centres undefined),-7,-4,2,1,12,2,x,x
COc1ccc(-c2csc(N(CCCN(C)C)C(=O)c3ccccc3Cl)n2)cc1,-1,24,0,7,71*,30,49*,84*
O=C(NCCc1ccc(F)cc1)c1ccc(NS(=O)(=O)c2ccc3[nH]c(=O)[nH]c3c2)cc1,-4,-2,-3,-3,12,-5,x,x
COc1ccc(C2=Nn3c(nnc3-c3ccccc3OC)SC2)cc1OC1CCOC1 (centres undefined),4,46,-2,7,71*,42,73*,95*
COc1ccc(NC(=O)C2CCN(c3cc(-c4ccccc4)nc4ncnn34)CC2)cc1OC,-2,19,1,x,54*,9,36,60*
CC(=O)NC1CCCc2c1cnn2-c1ccc(C(C)(C)C)cc1 (centres undefined),1,-16,0,0,2,13,x,x
Cc1ccc(NC2CCCN(C(=O)CCC3=NNC(=O)CC3)C2)cc1C (centres undefined),-2,-1,0,1,12,0,x,x
Cc1cccc(NC(=O)CSc2nc3c([nH]c4ccccc43)c(=O)n2C)c1,3,32,-1,20,65*,18,1,x
O=c1c2cccnc2[nH]c(=S)n1CCC1=CCCCC1,-1,-5,0,3,63*,8,1,x
CSc1nc(N2CCN(c3ccccc3)CC2)cc(N2CCN(c3ccccc3)CC2)n1,-2,2,7,7,-5,-8,x,x
SMILES,NR3A LBD binder,CSC inhib,MPTP inh,Beta cell apopt,Mdm2 MdmX PPI,Gli-Sufu block,Mdm2-MdmX conf,Full FLuc ctr
O=C(Nc1ccc(F)cc1)Nc1nnc(Cc2ccccc2)s1,-3,35,19,4,10,2,x,x
COc1ccc(S(=O)(=O)N2CCc3ccccc32)cc1C(=O)Nc1ccc(C(N)=O)cc1,-5,43,-2,58,98*,3,60*,66*
FC(F)(F)c1cccc(Sc2nc(-c3ccccc3)nnc2C(F)(F)F)c1,0,x,22,-4,55*,0,17,x
Cc1cccc(N(C)S(=O)(=O)c2ccc(-c3cc(C)no3)s2)c1,-5,14,-1,7,65*,8,51*,89*
CCCn1c(NC(=S)Nc2ccccc2)nc2ccccc21,-6,26,1,43,52*,4,39,x
COc1ccc(S(=O)(=O)N2CCOC2CNC(=O)C(=O)NCc2ccc3c(c2)OCO3)cc1C (centres undefined),x,x,-1,x,x,x,x,x
Cc1ccc(-n2cc(C(=O)c3ccc(N4CCN(C)CC4)cc3)nn2)cc1Cl,-1,x,-1,-2,98*,-2,4,x
C=Cn1ccnc1P(=S)(c1ccc2c(c1)c1ccccc1n2CC)c1nccn1C=C,-1,106*,1,15,67*,-2,63*,56*
C[C@H](O)Cc1cn(-c2cc3cc(C#Cc4ccsc4)ccc3oc2=O)nn1,0,-7,3,-6,13,-5,x,x
COc1ccc(C2=NN(c3ccc(C(=O)O)cc3)C(c3ccc(OC)c(OC)c3)C2)cc1 (centres undefined),0,12,1,-7,19,-4,x,x
Cc1ccc(C)c(OC(C)C(=O)Nc2ccc(S(=O)(=O)Nc3nccs3)cc2)c1 (centres undefined),-7,8,-2,-3,20,10,x,x
CCCCOc1ncnc2c1[nH]c1ccc(OCC)cc12,-1,-21,1,9,11,7,x,x
Cc1ccc(S(=O)(=O)N2CC(C)N(C(=O)N3CCOCC3)C2)cc1 (centres undefined),0,2,0,x,2,4,x,x
CN(Cc1ccccc1F)C(=O)c1ccc(NC(=O)CC2SC(N3CCCCC3)=NC2=O)cc1 (centres undefined),-5,x,1,x,x,-10,x,x
COc1ccc(-c2oc3cccnc3c2C#CC2(O)CCCCC2)cc1,-11,36,2,3,52*,-2,39,x
COc1cccc(N2CCN(c3nc(-c4ccccc4C)cc(=O)[nH]3)CC2)c1,3,x,1,x,95*,-40,76*,81*
CCOC(=O)Cn1c(=NC(=O)c2nc3ccccc3s2)sc2cc(S(N)(=O)=O)ccc21,-4,-14,-3,16,63*,14,18,x
